T cruzi growth = T. cruzi intracellular proliferation inhibitors, primary screen, cell-based, beta-gal Tulahuen parasites, NIH3T3 host, luminescence; T. cruzi beta-gal in NIH3T3, GalScreen luminescence, 90 h; inhibition, % at 8.34 µM; 77,000 compounds, 5.9% hits;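 active = mean inhibition above about 93%, with at least 55% of replicates each passing it, limit read from the data, passing the limit was not always enough; inconclusive = only one of those two conditions holds; inactive = neither condition holds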
C diff growth = C. difficile growth inhibitors, primary screen, HTS. Clostridium difficile clinical isolate growth, OD600, 24 h; active compounds read low. growth activity, negative = inhibition, % at 16 µg/mL (by protocol). 86,000 compounds, 0.25% hits. AID 1259249, 2017;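 active = mean growth activity at or below -80% and every replicate also at or below -80%; inconclusive = mean at or below -80% but some replicate above -80%; inactive = mean growth activity above -80%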;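 also: 0% = DMSO wells and -100% = levofloxacin 16 µg/mL wells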
Pf Dd2 inh = P. falciparum Dd2 growth inhibitors, primary screen, SYBR Green fluorescence, single dose replicates | 72 h; active compounds read low | activity change, % at 10 µM | 94,000 compounds, 2.3% hits; in the data active = activity change below about -80%; inconclusive = no clear call, values can overlap the other calls
The depositor's hits bear a star; ? = inconclusive; nt = no result given. Shown are actives, neighbours in structure and some others; about 6.8% of the full set was active somewhere.

SMILES | T cruzi growth | C diff growth | Pf Dd2 inh
C[C@H](CO)N1C[C@H](C)[C@@H](CN(C)Cc2ccc(Cl)c(Cl)c2)Oc2ccc(NC(=O)Cc3ccccc3)cc2C1=O | 107 | 4 | -13
O=C(NCC[C@@H]1CC[C@@H](NC(=O)C2CC2)[C@@H](CO)O1)Nc1ccc(C(F)(F)F)cc1 | -5 | -85* | -16
COc1ccc(S(=O)(=O)Nc2ccc3c(c2)C(=O)N([C@@H](C)CO)C[C@H](C)[C@@H](CN(C)C(=O)C2CCCCC2)OCCCC[C@@H](C)O3)cc1 | -36 | 0 | -92*
COc1ccc(S(=O)(=O)Nc2ccc3c(c2)C(=O)N([C@@H](C)CO)C[C@@H](C)[C@H](CN(C)Cc2ccc(C(=O)Nc4ccccc4N)cc2)OCCCC[C@@H](C)O3)cc1 | 62 | 1 | ?
N#Cc1ccc(-c2ccc([C@@H]3[C@@H]4CN(C(=O)Nc5ccc6c(c5)OCO6)C[C@H]3N4)cc2)cc1 | nt | 22 | -87*
C[C@@H]1CN([C@H](C)CO)C(=O)c2cccc(NS(=O)(=O)c3ccc(F)cc3)c2O[C@@H]1CN(C)Cc1ccc(-c2ccccc2)cc1 | 71 | 56 | -19
CO[C@H]1CN(C)C(=O)c2cc(NS(=O)(=O)CC(F)(F)F)ccc2OC[C@H](C)N(C(=O)NC(C)C)C[C@H]1C | 39 | nt | 1
Cc1ccccc1S(=O)(=O)N1CCCCN2[C@H](CO)[C@H](c3ccc(-c4cccc(F)c4)cc3)[C@H]2C1 | 71 | -14 | -73
C[C@H](CO)N1C[C@H](C)[C@@H](CN(C)C)Oc2ncc(-c3ccccc3)cc2C1=O | 12 | -1 | 12
COCCN(C[C@H]1N[C@H](CO)[C@@H]1c1ccccc1)C(=O)NC1CCCC1 | nt | 4 | -6
COc1cccc(C#Cc2cnc3c(c2)C(=O)N([C@H](C)CO)C[C@@H](C)[C@H](CN(C)C(=O)C2CC2)O3)c1 | 32 | nt | -38
C/C=C/c1ccc([C@H]2[C@@H](CO)N(CC3CCCC3)[C@@H]2CNC(=O)NC(C)C)cc1 | nt | 32 | -94*
COCC(=O)N1CCC2(CC1)CN(Cc1cc(F)ccc1F)[C@@H](CO)c1[nH]c3cc(OC)ccc3c12 | nt | nt | -53
C[C@@H]1CN([C@H](C)CO)C(=O)c2ccccc2-c2ccccc2CO[C@@H]1CN(C)Cc1ccc(-c2ccccc2)cc1 | nt | 15 | -83*
CO[C@H]1CN(C)C(=O)c2ccc(NC(=O)Nc3ccc(C(F)(F)F)cc3)cc2OC[C@H](C)NC[C@H]1C | 26 | nt | -90*
C[C@H]1CN([C@@H](C)CO)C(=O)c2cc(NC(=O)Nc3cccc4ccccc34)ccc2O[C@H]1CN(C)Cc1ccc(C(F)(F)F)cc1 | 53 | 12 | 13
C[C@@H]1CN([C@H](C)CO)C(=O)c2c(c3ccccc3n2C)-c2ccccc2CO[C@H]1CN(C)Cc1ccc(Oc2ccccc2)cc1 | nt | 21 | -87*
CCCC(=O)N1CCC2(CC1)CN(Cc1ccccc1F)[C@@H](CO)c1c2c2ccc(OC)cc2n1C | nt | 5 | -83*
C[C@H](CO)N1C[C@H](C)[C@@H](CN(C)C(=O)C2CCC2)Oc2cc(C#Cc3ccncc3)ccc2S1(=O)=O | -76 | 2 | -13
C[C@@H]1CCCCO[C@H](CN(C)S(=O)(=O)c2ccccc2)[C@@H](C)CN([C@@H](C)CO)C(=O)c2cc(NC(=O)c3ccccc3)ccc2O1 | 72 | nt | -69
C[C@@H]1CCCCO[C@H](CN(C)C)[C@@H](C)CN([C@H](C)CO)C(=O)c2cc(NC(=O)Nc3cccc4ccccc34)ccc2O1 | 69 | -1 | 23
COc1ccc(S(=O)(=O)Nc2cccc3c2O[C@@H](CN(C)C(=O)Nc2ccc4c(c2)OCO4)[C@H](C)CN([C@H](C)CO)C3=O)cc1 | 23 | 2 | 13
C[C@@H]1CN([C@@H](C)CO)C(=O)c2cccc(NC(=O)CCCCCC(=O)Nc3ccccc3N)c2O[C@H]1CN(C)CC1CC1 | nt | -2 | -85*
C[C@H]1CN([C@@H](C)CO)C(=O)Cc2cc(NC(=O)Nc3ccc(F)cc3)ccc2O[C@@H]1CN(C)Cc1ccc(C(=O)Nc2ccccc2N)cc1 | nt | 2 | -86*
COc1ccccc1NC(=O)N(C)C[C@@H]1OCc2ccccc2-c2ccccc2C(=O)N([C@H](C)CO)C[C@H]1C | 52 | -6 | 38
SMILES | T cruzi growth | C diff growth | Pf Dd2 inh
CC(C)CC#Cc1ccc2c(c1)O[C@@H](CN(C)C(=O)NC(C)C)[C@@H](C)CN([C@@H](C)CO)S2(=O)=O | 55 | 7 | -3
C[C@@H]1CN([C@@H](C)CO)C(=O)c2c(c3ccccc3n2C)-c2ccccc2CO[C@H]1CN(C)Cc1cccc(C(=O)Nc2ccccc2N)c1 | nt | 1 | -89*
O=C(C[C@@H]1CC[C@@H]2[C@H](COC[C@@H](O)CN2Cc2cc(F)ccc2F)O1)N1CCc2ccccc2C1 | 65 | -5 | -59
COCC(=O)N1C[C@@H]2[C@H](c3ccccc31)[C@@H](CO)N2C(=O)c1ccncc1 | -42 | 0 | 10
O=C(C[C@@H]1CC[C@H]2[C@@H](COC[C@@H](O)CN2Cc2cc(F)ccc2F)O1)N[C@@H]1CCN(Cc2ccccc2)C1 | 95 | 4 | -59
CC(C)NC(=O)Nc1ccc2c(c1)C(=O)N([C@H](C)CO)C[C@H](C)[C@H](CN(C)C(=O)C1CCCCC1)OCCCC[C@H](C)O2 | -7 | -6 | -27
COc1ccc2c3c(n(C)c2c1)[C@H](CO)N(C(=O)Nc1ccc(F)cc1)CC31CCN(Cc2cccnc2)CC1 | nt | 3 | -90*
O=C(C[C@@H]1C[C@H]2c3cc(NC(=O)c4ccc5c(c4)OCO5)ccc3O[C@H]2[C@H](CO)O1)NCc1ccc(Cl)cc1 | 74 | 5 | -5
C[C@H](CO)N1C[C@H](C)[C@H](CN(C)C(=O)CN(C)C)Oc2cc(C3=CCCCC3)ccc2S1(=O)=O | 59 | 5 | -52
C[C@H](CO)N1C[C@H](C)[C@@H](CN(C)Cc2ccc(-c3ccccc3)cc2)OCc2ccccc2-c2c(n(C)c3ccccc23)C1=O | nt | 34 | -92*
CN1c2ccc(C#Cc3cccnc3)cc2[C@@H]2[C@@H](CCN2S(=O)(=O)c2ccccc2F)[C@@H]1CO | 101 | 0 | -88*
C[C@H](CO)N1C[C@H](C)[C@H](CN(C)Cc2ccc(Cl)c(Cl)c2)Oc2ccc(NC(=O)Nc3cccc4ccccc34)cc2CC1=O | 79 | -7 | -22
Cc1ccc(S(=O)(=O)N(C)C[C@H]2Oc3ccc(NC(=O)Nc4ccc5c(c4)OCO5)cc3C(=O)N([C@H](C)CO)C[C@@H]2C)cc1 | 36 | 2 | -48
CCCNC(=O)[C@@H]1[C@@H](CO)[C@@H]2Cn3c(ccc(-c4cccc(F)c4)c3=O)[C@H]1N2CCC | 2 | -5 | 7
COc1ccc2c3c(n(C)c2c1)[C@@H](CO)N(C(=O)c1cccc(F)c1)CC31CCN(CC2CC2)CC1 | nt | nt | 0
